PABP FP inh – blocks human PABP binding to poly(A) RNA. P11940. fluorescence polarization. calls only at 35 µM. 1% of 290,000 active. AID 2014;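 note: calls also rest on retests at 20 µM and on dose response follow-up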
eIF4E 4G PPI – blocks eIF4E binding to eIF4G; TR-FRET eIF4E-eIF4GI(517-606) binding, 2 h; inhibition, % at 21.7 µM; 0.37% of 220,000 active;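 active = inhibition above about 30%, limit read from the data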;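 note: 0% = full FRET control wells and 100% = background wells lacking eIF4GI fragment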
eIF4H FP inh – inhibitors of RNA binding by human eIF4H | eIF4H fluorescence polarization binding assay | 0.94% of 290,000 active | inhibition, % at 35 µM;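 note: calls also rest on retests at 20 µM and on dose response follow-up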
PABP1 MLLE inh – blocks PAM2 peptide binding to the PABP1 MLLE domain; 0.36% of 360,000 active; inhibition, % at 20 µM; P11940; GST-MLLE / FITC-PAM2 fluorescence polarization; in the data active = inhibition above about 35%, passing the limit was not always enough;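 note: plate controls were DMSO wells with GST-MLLE for no effect and wells lacking GST-MLLE protein for full effect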
* hit, by the source's call; [ ] = dose if it differs, or a comment. Compounds with a hit are over-represented: about 1.5% of the library has one in this group of screens. Unless noted, the rule behind the calls is not given here.

Results for COc1ccc2c(C)cc(SCC(=O)NC3CCCCC3)nc2c1 ?
PABP1 MLLE inh: -7

What do the screens show for `O=C(N/N=C/c1ccc(OC(=O)c2ccccc2Cl)cc1)c1cc(O)cc(O)c1`?
PABP FP inh: active; eIF4H FP inh: 92*; PABP1 MLLE inh: 0

Results for Cc1ccc(NC2CCCN(C(=O)c3cc(C(C)C)nn3C)C2)cc1C (configuration not stated) ?
PABP1 MLLE inh: 4

Results for O=C(C[C@H]1C(=O)N(c2ccccc2)C[C@@H]1Cc1ccccc1)Nc1ccccc1 ?
PABP1 MLLE inh: -8

Results for Cc1c(Cl)cccc1NC(=O)CNC(=O)c1ccccc1F ?
PABP FP inh: active; eIF4E 4G PPI: 1; eIF4H FP inh: 2.4*; PABP1 MLLE inh: 5

Results for Cc1ccc(OCCn2cccn2)c(C)c1 ?
PABP FP inh: inactive; eIF4E 4G PPI: 0; eIF4H FP inh: 0; PABP1 MLLE inh: -13

What do the screens show for `COc1ccc(C(=O)CSc2nnc(-c3ccco3)c(-c3ccco3)n2)cc1`?
PABP FP inh: active; eIF4E 4G PPI: 20; eIF4H FP inh: 85; PABP1 MLLE inh: 35

How did O=C(O)c1ccccc1C(=O)Nc1nccs1 do in these assays?
PABP FP inh: inactive; eIF4E 4G PPI: 72*; eIF4H FP inh: 4; PABP1 MLLE inh: -4

What do the screens show for `COc1ccc2c(-c3ccccc3)cc(SCC(N)=O)nc2c1`?
PABP FP inh: active; eIF4E 4G PPI: -13; eIF4H FP inh: 80*; PABP1 MLLE inh: -77

How did CC1(C(=O)Nc2cccc(C(F)(F)F)c2)Cc2c(-c3ccccc3)ccnc2O1 (configuration not stated) do in these assays?
PABP1 MLLE inh: -4

Results for COC(=O)[C@@]1(C)[C@H]2C(=O)N(Cc3ccccc3)C(=O)[C@H]2[C@H]2CN=C(SCC(=O)c3ccccc3)N21 ?
PABP1 MLLE inh: 43*

What do the screens show for `Fc1cccc(Cc2c(-c3cccc(Cl)c3)nc3c(Cl)cc(C(F)(F)F)cn23)c1`?
PABP1 MLLE inh: -2

Results for O=C(Nc1nccs1)c1cccc2ccccc12 ?
PABP FP inh: inactive; eIF4H FP inh: -7; PABP1 MLLE inh: 3

Results for CCn1c(SCC(=O)Nc2ccc(C(C)=O)cc2)nc2nc3c(cc2c1=O)CCCC3 ?
PABP FP inh: inactive; eIF4E 4G PPI: 51*; eIF4H FP inh: -4; PABP1 MLLE inh: -7

Results for COc1ccc(OCC(=O)Nc2c3c(nn2C(C)(C)C)CS(=O)(=O)C3)cc1 ?
PABP FP inh: inactive; eIF4H FP inh: -4; PABP1 MLLE inh: 3

How did O=C(C1CCCCC1)N1C[C@@H](O)[C@H](n2cc(-c3ccc(F)cc3)nn2)C[C@@H]1c1ccccc1 do in these assays?
PABP1 MLLE inh: -15

How did COc1ccccc1NC(=O)c1ccc(S(=O)(=O)N(C)C)cc1 do in these assays?
PABP FP inh: inactive; eIF4E 4G PPI: 38*[fluorescence artefact?]; eIF4H FP inh: -7; PABP1 MLLE inh: -10

How did COc1ccc(OCC(=O)Nc2ccccc2C(=O)N2CCOCC2)cc1 do in these assays?
PABP FP inh: active; eIF4E 4G PPI: 0; eIF4H FP inh: active; PABP1 MLLE inh: -11

Results for Cc1cc(=O)n2ccccc2c1C#N ?
PABP FP inh: inactive; eIF4E 4G PPI: 5; eIF4H FP inh: -2; PABP1 MLLE inh: 3

How did CC1CCCCN1C(=O)Cn1c(=O)n(-c2ccc(F)cc2)c(=O)c2sccc21 (configuration not stated) do in these assays?
PABP FP inh: inactive; eIF4E 4G PPI: 75*; eIF4H FP inh: -5; PABP1 MLLE inh: 3

How did COc1ccc(N/N=C(\C#N)C(N)=O)cc1 do in these assays?
PABP FP inh: inactive; eIF4E 4G PPI: -7; eIF4H FP inh: -12; PABP1 MLLE inh: -2

Results for O=C(NC1CCC(O)CC1)c1cc(-c2ccco2)nc2ccccc12 (configuration not stated) ?
PABP FP inh: active; eIF4E 4G PPI: 40*; eIF4H FP inh: 85*; PABP1 MLLE inh: 10

Results for O=c1oc(/C=C/c2ccc([N+](=O)[O-])s2)nc2ccccc12 ?
PABP FP inh: active; eIF4H FP inh: 97*; PABP1 MLLE inh: -21

How did Cc1cc(C(=O)COc2cccc3cccnc23)c(C)n1C do in these assays?
PABP FP inh: inactive; eIF4E 4G PPI: 5; eIF4H FP inh: 109; PABP1 MLLE inh: 125

Results for Cc1ccnc(N2C(=O)c3cccc4c([N+](=O)[O-])ccc(c34)C2=O)c1 ?
PABP FP inh: active; eIF4E 4G PPI: 7; eIF4H FP inh: 77*; PABP1 MLLE inh: 63*

What do the screens show for `O=C1C=CC(=O)N1c1ccccn1`?
PABP1 MLLE inh: 36

How did Cc1ccc(S(=O)(=O)N2CCCCC2)cc1NC(=O)C1CCCO1 (configuration not stated) do in these assays?
PABP FP inh: inactive; eIF4E 4G PPI: 1; eIF4H FP inh: 3; PABP1 MLLE inh: -1

Results for CC1(C)CC2(C)OC2C2(C1)N=NC(=Nc1ccccc1)O2 (configuration not stated) ?
PABP1 MLLE inh: -31

Results for N#CC1=C2SCN(c3ccccc3)CN2C(=O)CC1c1cccs1 (configuration not stated) ?
PABP FP inh: active; eIF4E 4G PPI: -5; eIF4H FP inh: 23*; PABP1 MLLE inh: -41

How did Cc1ccccc1C(=O)N=c1c(C#N)cc2c(=O)n3cccc(C)c3nc2n1Cc1ccco1 do in these assays?
PABP FP inh: inactive; eIF4E 4G PPI: -3; eIF4H FP inh: 42

Results for Nc1nc2c(ncn2[C@@H]2O[C@H](CNS(=O)(=O)N3CCCC3)[C@@H](O)[C@H]2O)c(=O)[nH]1 ?
PABP1 MLLE inh: 9

Results for O=C(N/N=C/C=C/c1ccco1)/C(=C/c1ccccc1)NC(=O)c1ccccc1 ?
PABP FP inh: active; eIF4E 4G PPI: -5; eIF4H FP inh: 51*; PABP1 MLLE inh: 4

How did COc1ccc(NCc2ccc([N+](=O)[O-])s2)c(OC)c1 do in these assays?
PABP FP inh: active; eIF4E 4G PPI: -5; eIF4H FP inh: 73*; PABP1 MLLE inh: 9

What do the screens show for `O=C(/C=C/c1ccc(F)cc1)Nc1nc2ccccc2[nH]1`?
PABP FP inh: active; eIF4E 4G PPI: 1; eIF4H FP inh: active

What do the screens show for `Nc1c(C(=O)Nc2ccc(Br)cc2)sc2nc(-c3ccco3)ccc12`?
PABP FP inh: active; eIF4E 4G PPI: 4; eIF4H FP inh: 81*; PABP1 MLLE inh: -9

Source: PubChem
